# Test results taken from paper PMC7862700, “An all-to-all approach to the identification of sequence-specific readers for epigenetic DNA modifications on cytosine”.
# How the values were obtained:
# Assay in all cases: DAPPL (digital affinity profiling via proximity ligation, sequencing); 10 mM Tris-HCl pH 7.5, 50 mM NaCl, 1 mM DTT, 4% glycerol, room temperature, 30 min; GST-TFs on glutathione beads, 16-mer random dsDNA library, 0.1% formaldehyde crosslink after washing; high values mean tight binding
# FEV = target: T1, FEV (Homo sapiens, UniProt Q99581 1-238); settings: protein: recombinant; tags: N-terminal GST; dsDNA, one strand shown
# T1 sequence: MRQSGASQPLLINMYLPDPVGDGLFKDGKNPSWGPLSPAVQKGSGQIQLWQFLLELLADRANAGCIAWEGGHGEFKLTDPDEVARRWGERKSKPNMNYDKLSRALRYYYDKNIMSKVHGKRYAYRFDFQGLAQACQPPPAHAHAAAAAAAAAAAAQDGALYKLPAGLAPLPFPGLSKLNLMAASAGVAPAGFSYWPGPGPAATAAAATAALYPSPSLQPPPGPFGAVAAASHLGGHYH
# How it was run: (§1)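 In yeast, human transcription factors were expressed with a GST fusion, then pulled down on glutathione beads and given DNA barcodes. Pooled with a tag-only sample, they were exposed to 200 nmole of a 16-mer random double-stranded DNA library (Tris/NaCl/DTT/glycerol buffer, room temperature, 30 min), washed, crosslinked with 0.1% formaldehyde, proximity-ligated using BsaI/T4 ligase for 1 h at 37 °C, PCR-amplified and read on an Illumina NextSeq500. Each hexamer's frequency of reads for a factor, divided by the matching frequency for the tag-only sample, gives the binding signal.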
# ETV5 = ETV5 (Homo sapiens, UniProt P41161 1-510); settings: protein: recombinant; tags: N-terminal GST; dsDNA, one strand shown
# Sequence of ETV5 (P41161 whole entry): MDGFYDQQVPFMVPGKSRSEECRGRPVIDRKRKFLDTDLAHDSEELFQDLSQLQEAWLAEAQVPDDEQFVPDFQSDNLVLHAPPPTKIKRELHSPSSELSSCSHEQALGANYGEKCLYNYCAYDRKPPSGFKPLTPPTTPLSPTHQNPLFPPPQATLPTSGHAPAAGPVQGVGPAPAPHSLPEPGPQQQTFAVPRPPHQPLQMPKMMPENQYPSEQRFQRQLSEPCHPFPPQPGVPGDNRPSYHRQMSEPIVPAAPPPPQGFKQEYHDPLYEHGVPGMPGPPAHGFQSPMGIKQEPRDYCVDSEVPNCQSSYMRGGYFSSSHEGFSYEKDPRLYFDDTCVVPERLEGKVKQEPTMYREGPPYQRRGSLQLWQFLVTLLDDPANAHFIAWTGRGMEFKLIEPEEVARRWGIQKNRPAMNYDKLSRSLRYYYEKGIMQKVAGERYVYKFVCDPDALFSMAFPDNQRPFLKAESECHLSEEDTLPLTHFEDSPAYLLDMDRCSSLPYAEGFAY
# How it was run: as §1
# HSF1 = HSF1 (Homo sapiens, UniProt Q00613 1-529); settings: protein: recombinant; tags: N-terminal GST; chain copies: 3; dsDNA, one strand shown
# Sequence of HSF1 (Q00613 whole entry): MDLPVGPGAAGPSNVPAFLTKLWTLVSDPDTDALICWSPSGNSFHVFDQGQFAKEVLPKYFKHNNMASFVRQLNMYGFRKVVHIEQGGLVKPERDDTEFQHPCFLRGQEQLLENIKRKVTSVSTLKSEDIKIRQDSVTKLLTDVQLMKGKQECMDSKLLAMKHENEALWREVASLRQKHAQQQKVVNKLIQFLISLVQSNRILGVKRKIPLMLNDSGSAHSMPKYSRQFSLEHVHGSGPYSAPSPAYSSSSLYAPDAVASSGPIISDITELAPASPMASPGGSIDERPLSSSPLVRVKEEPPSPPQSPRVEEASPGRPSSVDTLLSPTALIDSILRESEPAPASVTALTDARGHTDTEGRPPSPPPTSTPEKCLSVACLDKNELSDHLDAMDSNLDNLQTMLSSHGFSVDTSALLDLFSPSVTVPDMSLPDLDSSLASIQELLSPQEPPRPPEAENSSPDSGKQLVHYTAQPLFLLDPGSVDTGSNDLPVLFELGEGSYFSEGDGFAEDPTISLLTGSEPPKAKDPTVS
# How it was run: as §1
# SPIC = target: T2, SPIC (Homo sapiens, UniProt Q8N5J4 1-248); settings: protein: recombinant; tags: N-terminal GST; dsDNA, one strand shown
# T2 sequence: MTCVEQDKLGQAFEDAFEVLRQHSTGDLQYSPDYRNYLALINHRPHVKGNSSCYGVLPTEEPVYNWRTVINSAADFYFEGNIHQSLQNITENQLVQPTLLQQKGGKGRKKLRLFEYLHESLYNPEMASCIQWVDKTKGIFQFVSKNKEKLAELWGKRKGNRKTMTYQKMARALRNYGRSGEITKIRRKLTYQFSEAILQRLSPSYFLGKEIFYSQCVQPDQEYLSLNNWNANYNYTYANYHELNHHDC
# How it was run: as §1
# ELF4 = ELF4 (Homo sapiens, UniProt Q99607 1-663); settings: protein: recombinant; tags: N-terminal GST; dsDNA, one strand shown
# Sequence of ELF4 (Q99607 whole entry): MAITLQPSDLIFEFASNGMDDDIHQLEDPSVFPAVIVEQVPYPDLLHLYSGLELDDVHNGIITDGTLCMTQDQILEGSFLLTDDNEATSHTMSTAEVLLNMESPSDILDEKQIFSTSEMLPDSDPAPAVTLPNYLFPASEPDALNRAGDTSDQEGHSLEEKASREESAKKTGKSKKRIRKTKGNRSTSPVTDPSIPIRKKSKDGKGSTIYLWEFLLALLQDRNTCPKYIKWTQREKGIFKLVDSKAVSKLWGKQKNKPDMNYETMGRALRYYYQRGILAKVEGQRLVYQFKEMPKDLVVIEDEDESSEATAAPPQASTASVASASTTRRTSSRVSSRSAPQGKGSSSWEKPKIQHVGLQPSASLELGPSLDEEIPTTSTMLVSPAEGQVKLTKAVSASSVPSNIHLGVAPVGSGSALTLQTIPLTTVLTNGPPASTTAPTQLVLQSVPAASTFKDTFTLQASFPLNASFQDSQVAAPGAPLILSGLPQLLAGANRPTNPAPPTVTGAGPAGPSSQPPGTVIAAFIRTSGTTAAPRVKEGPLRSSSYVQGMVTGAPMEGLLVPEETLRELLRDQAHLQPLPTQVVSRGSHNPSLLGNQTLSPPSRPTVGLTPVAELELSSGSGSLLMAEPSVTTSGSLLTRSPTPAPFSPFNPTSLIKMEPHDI
# How it was run: as §1
# ELK4 = target: T3, ELK4 (Homo sapiens, UniProt P28324-2 1-405); settings: protein: recombinant; tags: N-terminal GST; dsDNA, one strand shown
# T3 sequence: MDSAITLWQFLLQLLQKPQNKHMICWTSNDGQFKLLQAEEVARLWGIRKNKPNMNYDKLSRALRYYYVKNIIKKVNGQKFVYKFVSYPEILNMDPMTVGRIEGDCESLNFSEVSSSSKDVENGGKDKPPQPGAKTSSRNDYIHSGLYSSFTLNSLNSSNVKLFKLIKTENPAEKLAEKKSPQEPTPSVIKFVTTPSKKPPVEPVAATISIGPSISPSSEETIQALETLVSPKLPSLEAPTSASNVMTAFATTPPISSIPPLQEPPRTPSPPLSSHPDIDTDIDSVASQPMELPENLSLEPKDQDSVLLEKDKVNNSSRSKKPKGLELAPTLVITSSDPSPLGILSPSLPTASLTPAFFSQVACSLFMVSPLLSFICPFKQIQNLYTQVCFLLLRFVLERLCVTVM
# How it was run: as §1
# ETV2 = target: T4, ETV2 (Homo sapiens, UniProt O00321 1-342); settings: protein: recombinant; tags: N-terminal GST; dsDNA, one strand shown
# T4 sequence: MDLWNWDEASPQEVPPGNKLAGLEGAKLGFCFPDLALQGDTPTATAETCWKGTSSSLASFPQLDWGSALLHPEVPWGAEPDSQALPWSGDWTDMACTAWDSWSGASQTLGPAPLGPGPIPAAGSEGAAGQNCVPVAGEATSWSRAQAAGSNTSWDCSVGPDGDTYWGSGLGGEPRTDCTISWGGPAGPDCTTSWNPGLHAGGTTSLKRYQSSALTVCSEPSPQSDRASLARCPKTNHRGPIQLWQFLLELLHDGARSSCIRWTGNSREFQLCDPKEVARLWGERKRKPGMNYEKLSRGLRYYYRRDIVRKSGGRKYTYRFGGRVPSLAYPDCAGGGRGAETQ
# How it was run: as §1
# ELF3 = target: T5, ELF3 (Homo sapiens, UniProt P78545 1-371); settings: protein: recombinant; tags: N-terminal GST; dsDNA, one strand shown
# T5 sequence: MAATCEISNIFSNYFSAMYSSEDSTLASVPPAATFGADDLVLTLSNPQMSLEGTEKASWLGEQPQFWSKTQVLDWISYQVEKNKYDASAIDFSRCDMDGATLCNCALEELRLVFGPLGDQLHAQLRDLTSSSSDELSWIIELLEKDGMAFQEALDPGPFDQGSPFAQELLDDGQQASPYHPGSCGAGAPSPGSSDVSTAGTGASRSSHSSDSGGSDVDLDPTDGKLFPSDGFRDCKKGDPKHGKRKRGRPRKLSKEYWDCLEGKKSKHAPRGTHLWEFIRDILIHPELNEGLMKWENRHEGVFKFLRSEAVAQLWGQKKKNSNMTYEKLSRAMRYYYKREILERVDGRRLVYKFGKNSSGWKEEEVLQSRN
# How it was run: as §1
# CRX = CRX (Homo sapiens, UniProt O43186 1-299); settings: protein: recombinant; tags: N-terminal GST; dsDNA, one strand shown
# Sequence of CRX (O43186 whole entry): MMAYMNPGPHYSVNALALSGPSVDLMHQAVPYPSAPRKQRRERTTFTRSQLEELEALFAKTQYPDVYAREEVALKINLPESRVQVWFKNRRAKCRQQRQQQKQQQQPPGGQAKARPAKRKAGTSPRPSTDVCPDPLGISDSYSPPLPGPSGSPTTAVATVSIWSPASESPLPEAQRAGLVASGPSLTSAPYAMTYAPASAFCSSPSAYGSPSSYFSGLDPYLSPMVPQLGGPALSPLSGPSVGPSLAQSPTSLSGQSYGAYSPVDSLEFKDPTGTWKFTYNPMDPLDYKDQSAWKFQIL
# How it was run: as §1
# ETV1 = ETV1 (Homo sapiens, UniProt P50549 1-477); settings: protein: recombinant; tags: N-terminal GST; dsDNA, one strand shown
# Sequence of ETV1 (P50549 whole entry): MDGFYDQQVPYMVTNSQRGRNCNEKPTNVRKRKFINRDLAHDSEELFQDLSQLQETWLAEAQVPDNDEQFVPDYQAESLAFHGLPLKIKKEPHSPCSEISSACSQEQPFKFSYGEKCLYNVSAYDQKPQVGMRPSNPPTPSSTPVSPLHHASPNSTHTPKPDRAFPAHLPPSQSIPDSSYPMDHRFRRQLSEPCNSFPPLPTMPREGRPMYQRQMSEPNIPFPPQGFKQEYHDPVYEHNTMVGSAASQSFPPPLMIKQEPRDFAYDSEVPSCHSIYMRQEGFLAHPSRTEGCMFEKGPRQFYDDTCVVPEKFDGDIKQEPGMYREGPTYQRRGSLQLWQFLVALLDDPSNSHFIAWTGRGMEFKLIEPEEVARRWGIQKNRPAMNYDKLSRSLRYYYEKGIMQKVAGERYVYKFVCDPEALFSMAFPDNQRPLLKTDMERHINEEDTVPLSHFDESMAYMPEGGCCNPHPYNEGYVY
# How it was run: as §1
# ERF = target: T6, ERF (Homo sapiens, UniProt P50548 1-548); settings: protein: recombinant; tags: N-terminal GST; dsDNA, one strand shown
# T6 sequence: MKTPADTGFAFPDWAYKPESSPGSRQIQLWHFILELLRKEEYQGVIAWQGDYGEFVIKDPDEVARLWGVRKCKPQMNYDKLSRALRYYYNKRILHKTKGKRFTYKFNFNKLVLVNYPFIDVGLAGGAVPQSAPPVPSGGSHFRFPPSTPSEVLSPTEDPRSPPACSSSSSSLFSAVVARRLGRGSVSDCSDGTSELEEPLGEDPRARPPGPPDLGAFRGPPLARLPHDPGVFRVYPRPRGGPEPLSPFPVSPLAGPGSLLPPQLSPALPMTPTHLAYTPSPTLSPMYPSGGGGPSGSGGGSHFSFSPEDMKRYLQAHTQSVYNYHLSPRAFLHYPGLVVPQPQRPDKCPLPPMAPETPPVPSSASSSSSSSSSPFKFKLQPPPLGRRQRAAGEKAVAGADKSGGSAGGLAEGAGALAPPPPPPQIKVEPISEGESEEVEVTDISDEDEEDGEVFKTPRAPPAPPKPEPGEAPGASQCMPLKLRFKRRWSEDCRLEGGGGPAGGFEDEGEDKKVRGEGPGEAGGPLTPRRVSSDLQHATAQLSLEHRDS
# How it was run: as §1
# ETV3L = target: T7, ETV3L (Homo sapiens, UniProt Q6ZN32 1-361); settings: protein: recombinant; tags: N-terminal GST; dsDNA, one strand shown
# T7 sequence: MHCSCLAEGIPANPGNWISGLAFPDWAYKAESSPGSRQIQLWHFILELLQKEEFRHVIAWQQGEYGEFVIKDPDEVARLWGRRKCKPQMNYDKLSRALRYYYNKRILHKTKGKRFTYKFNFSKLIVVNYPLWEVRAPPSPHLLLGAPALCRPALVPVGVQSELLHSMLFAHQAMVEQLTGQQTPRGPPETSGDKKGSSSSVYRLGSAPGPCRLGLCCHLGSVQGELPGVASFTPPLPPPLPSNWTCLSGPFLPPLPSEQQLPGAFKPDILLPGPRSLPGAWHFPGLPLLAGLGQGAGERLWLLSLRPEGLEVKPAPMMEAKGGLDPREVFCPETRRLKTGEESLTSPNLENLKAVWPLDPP
# How it was run: as §1
# ETS2 = target: T8, ETS2 (Homo sapiens, UniProt P15036 1-469); settings: protein: recombinant; tags: N-terminal GST; dsDNA, one strand shown
# T8 sequence: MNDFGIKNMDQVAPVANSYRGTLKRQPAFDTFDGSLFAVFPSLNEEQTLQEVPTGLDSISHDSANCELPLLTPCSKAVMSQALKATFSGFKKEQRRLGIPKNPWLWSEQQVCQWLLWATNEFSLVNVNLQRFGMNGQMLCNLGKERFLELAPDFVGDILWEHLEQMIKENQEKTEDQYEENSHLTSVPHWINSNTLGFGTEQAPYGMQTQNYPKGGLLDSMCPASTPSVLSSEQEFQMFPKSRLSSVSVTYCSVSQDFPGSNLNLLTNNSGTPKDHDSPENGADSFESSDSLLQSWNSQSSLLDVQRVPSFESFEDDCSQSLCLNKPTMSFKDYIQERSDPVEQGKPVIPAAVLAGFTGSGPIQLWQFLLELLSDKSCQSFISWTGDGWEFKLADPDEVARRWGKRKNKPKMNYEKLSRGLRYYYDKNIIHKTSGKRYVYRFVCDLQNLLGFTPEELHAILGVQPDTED
# How it was run: as §1
# SPDEF = target: T9, SPDEF (Homo sapiens, UniProt O95238 1-335); settings: protein: recombinant; tags: N-terminal GST; dsDNA, one strand shown
# T9 sequence: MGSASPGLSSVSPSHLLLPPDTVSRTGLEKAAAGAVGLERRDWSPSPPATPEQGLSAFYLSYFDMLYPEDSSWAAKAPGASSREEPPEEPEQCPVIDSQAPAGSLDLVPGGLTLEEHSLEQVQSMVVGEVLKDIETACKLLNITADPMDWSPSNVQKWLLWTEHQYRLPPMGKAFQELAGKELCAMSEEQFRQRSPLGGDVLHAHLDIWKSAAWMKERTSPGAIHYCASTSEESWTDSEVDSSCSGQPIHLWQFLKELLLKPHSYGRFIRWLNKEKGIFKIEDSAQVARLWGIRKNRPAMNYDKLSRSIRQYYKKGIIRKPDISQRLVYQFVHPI
# How it was run: as §1
# ETV7 = target: T10, ETV7 (Homo sapiens, UniProt Q9Y603 1-341); settings: protein: recombinant; tags: N-terminal GST; dsDNA, one strand shown
# T10 sequence: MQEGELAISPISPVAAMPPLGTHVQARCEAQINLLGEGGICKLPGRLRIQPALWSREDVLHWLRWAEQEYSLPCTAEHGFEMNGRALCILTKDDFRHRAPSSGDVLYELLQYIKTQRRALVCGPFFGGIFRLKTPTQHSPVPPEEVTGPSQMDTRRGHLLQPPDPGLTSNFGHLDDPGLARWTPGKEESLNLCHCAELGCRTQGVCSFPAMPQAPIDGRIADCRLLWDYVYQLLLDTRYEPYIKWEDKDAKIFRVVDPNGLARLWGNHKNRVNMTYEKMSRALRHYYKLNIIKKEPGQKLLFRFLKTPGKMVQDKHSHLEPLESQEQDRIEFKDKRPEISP
# How it was run: as §1
# ELF5 = target: T11, ELF5 (Homo sapiens, UniProt Q9UKW6-2 1-255); settings: protein: recombinant; tags: N-terminal GST; dsDNA, one strand shown
# T11 sequence: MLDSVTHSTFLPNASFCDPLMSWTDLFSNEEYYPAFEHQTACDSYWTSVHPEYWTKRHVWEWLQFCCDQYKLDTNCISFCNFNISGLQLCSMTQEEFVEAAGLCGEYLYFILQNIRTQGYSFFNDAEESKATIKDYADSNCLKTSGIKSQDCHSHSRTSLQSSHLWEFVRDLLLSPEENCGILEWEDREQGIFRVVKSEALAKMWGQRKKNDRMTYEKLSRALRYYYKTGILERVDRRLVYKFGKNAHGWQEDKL
# How it was run: as §1
# ETV3 = target: T12, ETV3 (Homo sapiens, UniProt P41162-2 1-143); settings: protein: recombinant; tags: N-terminal GST; dsDNA, one strand shown
# T12 sequence: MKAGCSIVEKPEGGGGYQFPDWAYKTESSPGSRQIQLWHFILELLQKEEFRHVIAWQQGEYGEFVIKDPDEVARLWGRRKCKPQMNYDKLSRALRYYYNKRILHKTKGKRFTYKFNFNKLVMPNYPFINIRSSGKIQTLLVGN
# How it was run: as §1
# ETV6 = ETV6 (Homo sapiens, UniProt P41212 1-452); settings: protein: recombinant; tags: N-terminal GST; dsDNA, one strand shown
# Sequence of ETV6 (P41212 whole entry): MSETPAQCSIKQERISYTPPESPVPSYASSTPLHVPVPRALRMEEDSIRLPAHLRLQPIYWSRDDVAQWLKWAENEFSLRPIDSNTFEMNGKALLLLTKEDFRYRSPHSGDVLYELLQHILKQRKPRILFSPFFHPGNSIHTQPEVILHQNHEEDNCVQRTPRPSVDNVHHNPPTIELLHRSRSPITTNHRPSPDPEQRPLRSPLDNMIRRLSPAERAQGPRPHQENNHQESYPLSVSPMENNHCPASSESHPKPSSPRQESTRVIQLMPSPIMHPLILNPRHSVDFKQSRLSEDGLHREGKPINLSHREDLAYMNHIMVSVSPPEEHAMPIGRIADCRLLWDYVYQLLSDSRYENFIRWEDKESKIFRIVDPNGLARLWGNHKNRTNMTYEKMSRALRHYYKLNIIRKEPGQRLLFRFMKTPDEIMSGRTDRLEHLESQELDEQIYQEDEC
# How it was run: as §1
sequence,measurement,setting,value
CATTCC,binding signal,FEV,"1.21 fold enrichment (6-mer frequency, TF over GST control)"
same,binding signal,ETV5,"1.29 fold enrichment (6-mer frequency, TF over GST control)"
same,binding signal,HSF1,"1.67 fold enrichment (6-mer frequency, TF over GST control)"
same,binding signal,SPIC,"1.11 fold enrichment (6-mer frequency, TF over GST control)"
same,binding signal,ELF4,"1.27 fold enrichment (6-mer frequency, TF over GST control)"
same,binding signal,ELK4,"1.28 fold enrichment (6-mer frequency, TF over GST control)"
same,binding signal,ETV2,"1.31 fold enrichment (6-mer frequency, TF over GST control)"
same,binding signal,ELF3,"1.2 fold enrichment (6-mer frequency, TF over GST control)"
same,binding signal,CRX,"1.07 fold enrichment (6-mer frequency, TF over GST control)"
same,binding signal,ETV1,"1.19 fold enrichment (6-mer frequency, TF over GST control)"
same,binding signal,ERF,"1.22 fold enrichment (6-mer frequency, TF over GST control)"
same,binding signal,ETV3L,"1.28 fold enrichment (6-mer frequency, TF over GST control)"
same,binding signal,ETS2,"1.28 fold enrichment (6-mer frequency, TF over GST control)"
same,binding signal,SPDEF,"1.29 fold enrichment (6-mer frequency, TF over GST control)"
same,binding signal,ETV7,"1.19 fold enrichment (6-mer frequency, TF over GST control)"
same,binding signal,ELF5,"1.28 fold enrichment (6-mer frequency, TF over GST control)"
same,binding signal,ETV3,"1.27 fold enrichment (6-mer frequency, TF over GST control)"
same,binding signal,ETV6,"1.3 fold enrichment (6-mer frequency, TF over GST control)"
